The values that follow come from PubChem BioAssay AID449762 (Southern Research Specialized Biocontainment Screening …, 2010).

The structures appear in SMILES notation. Several values for one entry are separate records, joined by “and”; a condition that tells them apart may be missing. Equal entries are not always repeated. The whole screen tested about 330,000 compounds, of which about 1,900 (0.58%) were called active. Roughly 4% stayed inconclusive and do not appear here. Rule as the data show it: inconclusive = inhibition above about 70% without an active follow-up result; inactive = below that. These entries were drawn from the full list. Entries with a potency or affinity are not part of this list.

This experiment in a line: M. tuberculosis growth inhibition, HTS (AID 449762).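 Also: bacterial growth assessed after seven days of incubation.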 The following applies: M. tuberculosis H37Rv growth inhibition, 7H9 media; at 25 µM; hits give high values.
As a reminder, the inhibition is the relative decrease from the control value, in per cent. Turning to `CCN(c1ccccc1)S(=O)(=O)c1ccc(C(=O)Nc2ccncc2)cc1`, the inhibition was 48.8% (inactive). In the case of `Cc1ccc2ncnc(NCCC(=O)O)c2c1` it was -11.8% (inactive). The same measure for `NC(=O)CSc1nnc(NC(=O)c2ccc(S(=O)(=O)N3CCCCC3)cc2)s1`: 4.86% (inactive); for `Fc1ccc2cnc(-c3ccccc3)c(-c3ccc(C(F)(F)F)cc3)c2c1`: 39.5% (inactive). As for `COc1cc2cnc(-c3ccccc3)c(-c3cc(OC)c(OC)c(OC)c3)c2cc1OC`, the inhibition is 27.5% (inactive). For `CC(C)(C)c1ccc(OCCC(=O)NC2=NCCS2)cc1`, the inhibition was 48.1% (inactive). The same measure for `CCOc1ccc(OCCCC(=O)NC2=NCCS2)cc1`: 1.39% (inactive); for `O=c1ccc(-c2ccccc2)nn1Cc1ccccc1F`: 4.51% (inactive).

`COc1ccc(-c2cc(C(=O)NC(C)c3ccccn3)c3ccccc3n2)cc1OC` (configuration not stated): the inhibition is -9.49% (inactive). The same measure for `CCCCCCCN1N=C(C)C(C(=O)c2ccccc2)C1=O` (configuration not stated): 64.7% (inactive); for `CC1=NN(c2ccccc2)C(=O)C1C(=O)c1cc([N+](=O)[O-])cc([N+](=O)[O-])c1` (configuration not stated): -4.74% (inactive). In the case of `CN1CC(=O)N2C(c3cccc([N+](=O)[O-])c3)c3[nH]c4ccccc4c3C[C@H]2C1=O` (some centres not stated) it was 6.28% (inactive); in that of `CCOc1cc2c3c(c1)C1(Nc4ccccc4S1)C(=O)N3C(C)(C)CC2C` (configuration not stated), 22.3% (inactive); in that of `CCOc1cc2c3c(c1)C1(OCCO1)C(=O)N3C(C)(C)CC2C` (configuration not stated), 8.79% (inactive). For `O=C(CN1CCN(c2ccccc2)CC1)NC(=O)NCc1ccco1`, the inhibition is -5.69% (inactive).

On to `CC(=O)Nc1ccc(S(=O)(=O)N(C)CC(=O)NC2=NCCS2)cc1`, for which the inhibition was -7.06% (inactive).

Regarding `CC1=NC(C)(C)Cc2ccccc21`, the inhibition was -5.42% (inactive). In the case of `CC1(C)CC(=O)C(C2=NC(C)(C)Cc3ccccc32)=C(O)C1` it was -7.77% (inactive); in that of `O=C(CN(C(=O)c1ccccc1)N1C(=O)CCC1=O)c1cccs1`, -6.33% (inactive); in that of `CN1CC(=O)N(CC(=O)N2N=C(c3ccc(Cl)cc3)CC2c2ccco2)C1=O` (configuration not stated), 22.3% (inactive). Regarding `CCC1(CC)NC(=O)N(CC(=O)N2N=C(c3ccc(Cl)cc3)CC2c2ccco2)C1=O` (configuration not stated), the inhibition is 3.27% (inactive). In the case of `O=C(N[C@@H]1C/C=C\C[C@@H](CC(=O)N(CCO)Cc2ccccc2)C(=O)N[C@@H](c2ccccc2)COC1=O)OCC1c2ccccc2-c2ccccc21` it was 3.32% (inactive); in that of `COc1cc2sc(-c3ccc(S(C)(=O)=O)cc3)c(C(=O)NCCCCO)c2cc1OC`, 4.06% (inactive); in that of `CCc1c(C)nc(N2CCN(c3cccc(OC)c3)CC2)[nH]c1=O`, -3.6% (inactive).

For `Cc1ccc(-c2nc3ccc(Cl)cc3c(=O)n2O)cc1`, the inhibition was 54.8% (inactive). `O=c1c2ccccc2nc(-c2ccc([N+](=O)[O-])cc2)n1O`: the inhibition was 30.3% (inactive). For the compound `CSCCCNC(=S)Nc1ccc(N2CCOCC2)cc1N1CCOCC1`, the inhibition was 6.87% (inactive). With `Cc1cc(C)c(C(=O)COC(=O)c2nn(C)c(=O)c3ccccc23)cc1C`, the inhibition was -5.14% (inactive).

Turning to `Cc1ccc(Sc2ccc(C(=O)N3CCOCC3)cc2[N+](=O)[O-])cc1`, the inhibition is 0.73% (inactive).

For the compound `O=C(O)/C=C/C(=O)Nc1ccc(O)cc1`, the inhibition was -6.75% (inactive). Consider `O=C(O)/C=C/C(=O)Nc1ccc(C(=O)c2ccccc2)cc1`, for which the inhibition was 3.27% (inactive). In the case of `CC(=O)C[C@H](O)CC(=O)[C@H]1OC(=O)[C@H](C)CCCCc2ccccc21` it was -1.44% (inactive). The same measure for `O=C(O)c1cc(N/N=C/c2ccc(-c3ccc(F)cc3)o2)ccc1Cl`: 13.7% (inactive). In the case of `CCCn1c(CCC(=O)Nc2ccccc2Cc2ccccc2)nc2cc(S(=O)(=O)N3CCOCC3)ccc21` it was -3.41% (inactive); in that of `CCOc1ccc2noc3c2c1C(=O)c1ccccc1-3`, 6.97% (inactive); in that of `COc1ccc2noc3c2c1C(=O)c1ccccc1-3`, 38.9% (inactive).

For the compound `NC(=O)COc1ncnc2scc(-c3ccc(F)cc3)c12`, the inhibition is -9.11% (inactive). In the case of `c1ccc(-c2nccc(-c3ccc(-n4cnc5ccccc54)cc3)n2)cc1` it was 16% (inactive); in that of `c1ccc2c(c1)ncn2-c1ccc(-c2ccnc(-c3ccncc3)n2)cc1`, -0.53% (inactive); in that of `CCN(CC)S(=O)(=O)c1cccc(C(=O)NCCCn2ccnc2)c1`, 3.66% (inactive). In the case of `CN1CCc2cccc3c2C1Cc1ccc(O)c(O)c1-3` (configuration not stated) it was 35.5% (inactive); in that of `CN1CCc2cccc3c2[C@H]1Cc1ccc(O)c(O)c1-3`, 29.9% (inactive) and 14.3% (inactive) and 5.91% (inactive). Consider `COCCCNc1ncnc2sc3c(c12)CCC(C)C3` (configuration not stated), for which the inhibition was 13.1% (inactive). The same measure for `CC1CCc2c(sc3ncnc(NCCN4CCOCC4)c23)C1` (configuration not stated): 1.22% (inactive); for `COc1cc(C)cc(CN2CC=C(c3ccccc3)CC2)c1O`: 4.09% (inactive). `Cn1nc(C(=O)NCC(c2cccs2)N2CCOCC2)c2ccccc2c1=O` (configuration not stated): the inhibition is -7.54% (inactive). The same measure for `CCc1c(C)nc2cc(-c3cc(OC)cc(OC)c3)nn2c1N1CCN(CCN2CCOCC2)CC1`: -1.99% (inactive); for `CCOCCN1CCN(c2c(C)c(C)nc3cc(-c4cc(OC)cc(OC)c4)nn23)CC1`: -16.2% (inactive). For `COc1ccc(OC)c(NC(=O)c2ccc(S(=O)(=O)N3CCN(C)CC3)cc2)c1`, the inhibition was -1.22% (inactive).

As to `Cc1ccc(CNS(=O)(=O)c2ccc(-n3cnnn3)c(C)c2)cc1`, the inhibition is 5.67% (inactive). The same measure for `COc1cccc(-c2c(-c3cc(OC)cc(OC)c3)n(C)c3ccc(-c4cnc(N5CCOCC5)nc4)cc23)c1`: 6.76% (inactive); for `COc1cc(OC)cc(-c2c(C#Cc3ccsc3)c3cc(-c4ccc(CN5CCOCC5)cc4)ccc3n2C)c1`: 1.54% (inactive); for `COc1ccc(NS(=O)(=O)c2cccc(C(=O)N3CCN(Cc4ccc5c(c4)OCO5)CC3)c2)cc1`: 12.7% (inactive). Turning to `O=Cc1cn(-c2ccccc2)nc1-c1cccnc1`, the inhibition was -1.66% (inactive). In the case of `O=C(/C=C/c1cn(-c2ccccc2)nc1-c1cccnc1)N1CCCCC1` it was -0.1% (inactive); in that of `Cc1nc2c(-c3ccccc3)c(C)nn2c(C)c1CCC(=O)N1CCC2(CC1)OCCO2`, 8.75% (inactive); in that of `COc1cc(/C=C/C(=O)OCC(=O)NCCc2ccccc2)ccc1OC(F)F`, -11.9% (inactive). Turning to `N#C/C(=C\c1ccc(Sc2nc3ccccc3[nH]2)o1)c1ccccc1`, the inhibition is -1.33% (inactive). Consider `N#C/C(=C/c1ccc(Sc2nc3ccccc3[nH]2)o1)c1cccc(F)c1`, for which the inhibition is 3% (inactive). `CCOC(=O)Cn1nc(C)n(-c2ccccc2)c1=O`: the inhibition was -8.51% (inactive). For `C[C@H](Cc1ccccc1)Nc1ncnc2c1ncn2[C@@H]1O[C@H](CO)[C@@H](O)[C@H]1O`, the inhibition is -4.76% (inactive). As for `CN(C)c1ncnc2c1ncn2C1OC(CO)C(O)C1O` (configuration not stated), the inhibition is -4.17% (inactive).

With `CCOc1ccccc1-n1nnnc1SCC(=O)OC`, the inhibition is 3.09% (inactive). In the case of `Cc1cc(C)n2c(Br)c(CN3CCCC(C)C3)nc2n1` (configuration not stated) it was -0.64% (inactive); in that of `Clc1ccc(CN2C3=NCCN3c3ccccc32)cc1Cl`, -11.7% (inactive); in that of `CCOc1cccc(-c2c(C(=O)N/N=C/c3sccc3C)nnn2-c2nonc2N)c1`, 3.18% (inactive). In the case of `CCc1ccc(NC(=O)CSc2nc3ncc(Br)cc3[nH]2)cc1` it was 49.8% (inactive); in that of `O=C(CSc1nc2ncccc2[nH]1)Nc1ccc2c(c1)OCO2`, -7.9% (inactive); in that of `N#Cc1ccccc1OCc1cccc(S(=O)(=O)N2CCOCC2)c1`, -6.86% (inactive). In the case of `OCCN(CC#CC(O)(c1ccccc1)C1CCCC1)CCO` (configuration not stated) it was 3.68% (inactive). Take `Cn1c(CCn2ccccc2=O)nc2cc(NC(=O)COc3ccccc3)ccc21`: the inhibition was 0.17% (inactive).

With `CCCC(=O)N1CCCC(c2nc(-c3cccc(OC)c3)no2)C1` (configuration not stated), the inhibition was -8.11% (inactive).

Turning to `COc1ccc(N2CCN(C(=O)c3ccc(Oc4ccc(C(F)(F)F)cn4)cc3)CC2)cc1`, the inhibition is 10.5% (inactive). As to `O=C(c1ccc(Oc2ccc(C(F)(F)F)cn2)cc1)N1CCN(c2ccccc2)CC1`, the inhibition is 46.7% (inactive). As to `Cc1ccc(S(=O)(=O)N2CCCCC2)cc1NC(=O)COC(=O)c1ccccc1F`, the inhibition is -3.82% (inactive). Turning to `CCOc1ccc(NC(=O)CN(C)C(=O)c2c(-c3ccccc3Cl)noc2C)cc1OCC`, the inhibition was 1.46% (inactive).

As for `COc1ccccc1-n1cnnc1SCC(=O)Nc1cc(C)on1`, the inhibition was -1.02% (inactive).

As for `COC(=O)c1c(C(=O)OC)c2n(c1C)CCC2`, the inhibition is -2.13% (inactive). Consider `Cc1cc(C)c2ccc(C(=O)O)nc2c1O`, for which the inhibition is -5.39% (inactive).

Consider `Cc1cc(C)c2ccc(N)nc2c1O`, for which the inhibition was -11.8% (inactive). The same measure for `CCOc1ccc2[nH]cc(C(=O)N3CCN(CC)CC3)c(=O)c2c1`: 5.18% (inactive). In the case of `COc1ccc(-c2noc(CCCC(=O)Nc3ccc(C(N)=O)cc3)n2)cc1` it was -3.01% (inactive); in that of `Cc1cccc(-c2noc(CCC(=O)Nc3ccc(C(N)=O)cc3)n2)c1`, 4.71% (inactive); in that of `Cc1ccc(C)c(S(=O)(=O)N2CCN(C(=O)CCc3c[nH]c4ccccc34)CC2)c1`, -3.94% (inactive). The same measure for `CSc1nsc(/C=C/Nc2ccc(C)cc2)c1C#N`: 18.6% (inactive); for `CSc1nsc(/C=C/Nc2ccc(F)cc2F)c1C#N`: 7.19% (inactive). For `O=c1c2cnn(-c3ccccc3)c2ncn1Cc1cccc(Cl)c1`, the inhibition is 0.84% (inactive). In the case of `NNC(=O)COc1cccc(Oc2ccccc2)c1` it was 7.98% (inactive); in that of `O=C(COc1ccccc1)Nc1ncccn1`, -7.9% (inactive); in that of `Cc1ccc2c(c1)C1(OCCCO1)C(=O)N2CC#N`, -7.17% (inactive).

In the case of `Cc1nc(CSc2ccc(Cl)cc2)cc(N2CCOCC2)n1`, the inhibition is 0.76% (inactive). With `O=S(=O)(Cc1cc(N2CCOCC2)nc(-c2ccccn2)n1)c1ccccc1`, the inhibition is 5.9% (inactive).
